# From PubChem BioAssay (NCI)
# This is part of a sample that, as a whole, favours compounds with a hit. Of some 83,000 tested, about 20% had one in any assay.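 Results are percent growth after 48 hours of single-concentration exposure. 100 means growth as in untreated cells, lower positive values show inhibition; negative values down to -100 show cell death.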 Values without a mark were called inactive. Active and inactive are the calls of the source. The calls were made as follows: active = growth percent below 10; inactive = the rest.
# Test system: HL-60(TB) leukemia
# Test: NCI-60 one-dose screen, 48 h (100 = growth as untreated, 0 = no growth, -100 = all killed)
# Details: 10 µM unless noted
row,SMILES,growth
1,COc1ccc(S(=O)(=O)NCCCNc2nccc(-c3c(-c4ccc(F)cc4)nc4sccn34)n2)cc1,70.4%
2,COc1ccccc1N1CCN(CCn2c(=O)c3c(c4ccccc4n3C)n(C)c2=O)CC1,109%
3,Brc1ccc(-c2cn3ccnc3c(-c3ccc(Br)cc3)n2)cc1,30.2%
4,CCc1cc(Cl)c(OC)c(C(=O)NCC2CCCN2CC)c1O (centres undefined),84.6%
5,Cn1c2ccccc2c2c3c(c4c5ccccc5[nH]c4c21)C(=O)N(N)C3=O,81.8%
6,O=c1c2ccccc2sc2c(NCCCNCCO)nc3ccccc3c12,7.81% (active)
7,c1ccc(Cn2cnc3ccc(-c4nc(-c5ccc6c(c5)ncn6C5CCCCC5)cn5ccnc45)cc32)cc1,-20.8% (active)
8,CC(C)C[C@H](C(=O)N[C@H](C(N)=O)C(C)C)N1CC=CCN(OCc2ccccc2)S1(=O)=O,119% [2.5 µM]
9,CC(=O)c1cnc(-c2ccccc2)nc1CBr,41.5%
